Only some compounds are listed: those with a hit (about 6.6% of all), similar ones and a draw of the others.
HT1080 IDH1KD tx – kills HT-1080 cells with IDH1 knockdown; HT-1080 IDH1 knockdown viability, ATP luminescence, 48 h; Potency, µM (doses to about 46.1 µM), for the others: at the highest dose activity, negative = toxicity, actives largely listed as cytotoxic; 2% of 360,000 active;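 note: 0% = DMSO wells and -100% = cell-free medium wells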
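CellTiter-Glo luminescence after 48 h compound exposure at 37 degrees C of IDH1-knockdown HT-1080 cells in 5% FBS RPMI. %Activity scaled between DMSO wells and cell-free media wells, with curves fitted and assigned curve classes.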
TGFb SMAD3 inh – blocks TGF-b signaling. AID 588855. Potency, µM (highest dose often 46.1 µM), for the others: at the highest dose activity, negative = inhibition, hits mostly inhibitors. 1.2% of 410,000 active. HepG2 CAGA-GFP TGF-b/SMAD3 reporter, GFP fluorescence, 18 h; TGF-beta stimulated, 500 pg/mL final; note: % is set by controls: 0 for no effect and ±100 for the full control effect; nearly all actives have a fitted effect of over 65% in size
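Cell-based qHTS in HEPG2 carrying a CAGA-GFP Smad reporter; compounds added before 500 pg/mL final TGF-beta, 18 h incubation at 37 degrees C, GFP fluorescence quantified per cell by imaging cytometry.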
KB-V1 MDR tox – kills drug-selected multidrug resistant KB-V1 cells | KB-V1 MDR cells viability, CellTiter-Glo, 72 h | AID 1347076 | Potency, µM (highest dose often 46.1 µM), actives largely listed as cytotoxic | 3.4% of 400,000 active; note: % is set by controls: 0 for no effect and ±100 for the full control effect; nearly all actives have a fitted effect of over 60% in size
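Following 72 h at 37 degrees C with compound, KB-V1 cell viability was read by CellTiter-Glo luminescence, medium being phenol-red-free DMEM plus 10% FBS; concentration-response parameters came from normalized, curve-fitted qHTS data.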
HepG2 tox – counter-screen for TGF-b inhibitors: cytotoxicity in HepG2 cells; HepG2 CAGA-GFP viability, ATP luminescence, 18 h; Potency, µM (top dose mostly 46.1 µM), for inactives: top-dose activity change, negative = cytotoxicity, usual class: cytotoxic; 0.76% of 410,000 active
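CellTiter-Glo luminescence gave cytotoxicity after 18 hours at 37 degrees C. The cells were HepG2 CAGA-GFP in 1% FBS DMEM, stimulated with 500 pg/mL TGF-beta after compound addition. %Activity was normalised to no-cell wells (complete cell-killing) and DMSO (no toxicity), and curves were fitted and classified.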
HT1080NT lethal – kills 2HG-producing HT-1080-NT fibrosarcoma cells. HT-1080-NT fibrosarcoma viability, CellTiter-Glo ATP luminescence, 48 h. Potency, µM (doses to about 46.1 µM), without a hit: top-dose activity, negative = less viability, usual class: cytotoxic. 1.6% of 360,000 active. AID 686970;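 note: NT is the 2HG producing partner of a matched IDH1 knockdown line; 0% = DMSO-treated cells and -100% = media-only wells without cells; nearly all actives have a fitted effect of over 55% in size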
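Toxicity toward the 2HG-producing NT line was scored as %Activity, normalised to DMSO and no-cell wells, from CellTiter-Glo luminescence after 48 hours' treatment.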
KB-3-1 tox – KB-3-1 parental cell cytotoxicity | AID 1347075 | KB-3-1 viability, CellTiter-Glo ATP luminescence, 72 h | Potency, µM (titrated, usually from 46.1 µM), hits mostly cytotoxic | 1.4% of 400,000 active; note: % is set by controls: 0 for no effect and ±100 for the full control effect; nearly all actives have a fitted effect of over 60% in size
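Parental KB-3-1 viability, qHTS format: 72 h compound exposure, 37 °C; CellTiter-Glo; media-only wells and DMSO plates as controls; concentration-effect fits on corrected data.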
Active calls of the source: *; i = inactive; u = inconclusive; x = no result given. Calls come from the whole dose curve; as a rule, active = well fitted curve in the direction sought with a large enough effect; inconclusive = small, poorly fitted or top-dose-only effect, or another doubt; inactive = no such curve, though single readings can be large; an effect the other way counts as inactive or inconclusive. Potency is the fitted concentration of half-maximal effect.

SMILES	HT1080 IDH1KD tx	TGFb SMAD3 inh	KB-V1 MDR tox	HepG2 tox	HT1080NT lethal	KB-3-1 tox
CN(C)c1ccc(-c2ccnc3c2CC(C)(C(=O)NCc2cccs2)O3)cc1 (stereo not drawn)	u	-27.8%	i	-24.6%	u	u
CCCN1CCc2c(sc(NC(=O)c3ccc(S(=O)(=O)N4CCN(C(=O)OCC)CC4)cc3)c2C(N)=O)C1	6.51µM*	1.0%	i	-60.9%	7.31µM*	i
COC(=O)[C@@]12C[C@@H](CC(=O)NCc3cccc(C(F)(F)F)c3)C(=O)N(Cc3ccc4c(c3)OCO4)C1=CCC(C)(C)C2	20.6µM*	x	20.6µM*	x	13µM*	u
COCCOC(=O)c1c(C)oc2c1cc(NS(=O)(=O)c1ccc(Cl)c(C)c1)c1ccccc12	x	u	i	-25.7%	x	i
COc1cccc(CNC(=O)c2ccc(NC(=O)N3CCCCc4ccccc43)cc2)c1OC	x	-9.2%	i	1.7%	x	i
Cc1ccsc1C(=O)N1CC(=O)Nc2ccccc21	18.4µM*	1.5%	i	-30.7%	u	u
CCn1c(SCC(=O)N2CCN(c3ccc(F)cc3)CC2)nnc1-c1ccncc1	4.7%	-16.7%	18.4µM*	-5.6%	15.5%	i
O=C(COC(=O)c1ccccc1F)NC1CCCC1	17.1%	6.0%	u	-2.0%	17.7%	i
CCc1ccc(NC(=O)Cn2ccn(-c3ccc(C)c(C)c3)c(=O)c2=O)cc1	x	-2.3%	x	-7.4%	x	x
CC(O)(c1ccc(F)c(F)c1)c1nc(-c2ccc3ccccc3c2)cs1 (stereo not drawn)	u	u	u	-93.7%	u	u
COC(=O)c1ccc(-c2ccc([C@H]3[C@H]4C=CC[C@@H](C)[C@@H]4C(=O)N3Cc3ccccc3)c(F)c2)cc1	u	u	i	-11.1%	u	i
Cc1cc(C(=O)COC(=O)c2ccc3c(c2)NC(=O)CS3)c(C)n1CC1CCCO1 (stereo not drawn)	-12.4%	u	11.6µM*	-2.0%	7.1%	i
CCc1ccccc1NC(=O)CSc1nc2c(oc3ccccc32)c(=O)n1-c1ccccc1	x	-12.1%	i	2.9%	x	i
COc1cccc(N2CCN(C(=O)Cn3nc(C)n4c(cc5c(OC)cccc54)c3=O)CC2)c1	x	-9.9%	x	2.8%	x	x
COCCN(CC(=O)Nc1cccc(C)c1C)C(=O)C1(c2ccc(Cl)cc2)CCC1	-9.6%	u	i	0.5%	-6.6%	i
CCn1ccc2cc(S(=O)(=O)N3CCCN(C(=O)Nc4ccccc4F)CC3)ccc21	x	-4.3%	i	-0.8%	x	i
CC(C)N1CCc2c(sc(NC(=O)c3cc4cc([N+](=O)[O-])ccc4s3)c2C(N)=O)C1	u	u	i	12.6µM*	u	u
COC(=O)c1c(-c2ccncc2)csc1NC(=O)c1ccoc1C	21.2%	-1.4%	6.51µM*	-2.9%	16.9%	u
Cc1ccc(NC(=O)c2nc(S(=O)(=O)Cc3ccccc3)ncc2Cl)cc1	6.51µM*	u	u	22.4µM*	18.4µM*	13µM*
CCC(=O)N(C1=C(NC)C(=O)c2ccccc2C1=O)C(C)C	9.2µM*	u	u	-71.3%	4.61µM*	2.59µM*
Cc1ccccc1Nc1c(-c2ccccn2)nc2ccccn12	u	u	u	-66.5%	u	u
Cc1cc(C)c(S(=O)(=O)Nc2ccc(-c3ccc(N4CCCCCC4)nn3)cc2)c(C)c1	x	u	u	10.4%	x	i
Cn1c(=O)c([N+](=O)[O-])c(-n2cnc3ccccc32)c2ccccc21	u	12.6µM*	u	-45.1%	u	u
Cc1cc(NC(=O)c2cc(-c3cccs3)nc3ccccc23)no1	u	2.2%	u	-0.2%	u	20.6µM*
Cc1cc(-n2c(C)nc3ccccc3c2=O)ccc1NC(=O)c1ccc(C)c([N+](=O)[O-])c1	x	-21.5%	i	-6.6%	x	i
SMILES	HT1080 IDH1KD tx	TGFb SMAD3 inh	KB-V1 MDR tox	HepG2 tox	HT1080NT lethal	KB-3-1 tox
CCCCN(C)C(=O)c1ccc(Nc2nc(C(N)Cc3ccc(C(F)(F)F)cc3)cs2)nc1 (stereo not drawn)	16.4µM*	u	i	11.2µM*	u	u
CC1Cc2cc(S(=O)(=O)CCC(=O)Nc3ccccc3F)ccc2N1C(=O)C1CC1 (stereo not drawn)	x	-2.3%	x	-9.0%	x	x
O=[N+]([O-])c1cc(Oc2cccnc2)cc([N+](=O)[O-])c1	0.2%	u	i	-44.6%	-2.1%	i
CN(C)CC(O)COC(c1ccccc1)c1ccccc1 (stereo not drawn)	-0.4%	3.5%	i	-14.5%	-3.2%	i
CCOC(=O)N1CCN(C(=O)c2cc(COc3ccc4ncccc4c3)on2)CC1	-16.7%	-5.0%	u	-19.2%	-10.1%	u
COc1ccc(S(=O)(=O)N2N=C(C)Oc3ccccc3C2=O)cc1	3.26µM*	-3.6%	3.66µM*	2.4%	2.91µM*	4.61µM*
COc1ccc(Nc2ncnc3scc(-c4ccc(OC)cc4)c23)cc1	u	u	3.26µM*	-26.7%	u	4.11µM*
CCCCN1CC(COCc2ccccc2)Oc2cccc(Oc3ccc(OC)cc3)c2S1(=O)=O (stereo not drawn)	-0.6%	3.9%	i	1.0%	-0.7%	i
CCN(CC)c1nn2c(=O)c(C(=O)NCc3ccc(OC)cc3OC)cnc2s1	x	u	x	-23.2%	x	x
Cc1c(C(=O)N(C)C)sc(NC(=O)c2cccc([N+](=O)[O-])c2)c1C#N	0.0%	-1.2%	i	-27.7%	6.7%	i
COCCCNC(=O)C[C@H]1C[C@H](C(=O)N(C(C)C)C(C)C)[C@@]2(C)c3[nH]c4cc(-c5ccco5)ccc4c3CCN2C1=O	1.2%	11.2µM*	i	-22.1%	-3.0%	i
COc1ccc(CCNC(=O)CN(c2cc(OC)ccc2OC)S(=O)(=O)c2ccccc2)cc1	-4.3%	-14.0%	23.1µM*	7.5%	20.9%	i
CC(C)(C)n1ncc2c(=O)n(Cc3ccc(C(F)(F)F)cc3)cnc21	x	-22.6%	x	-32.7%	x	x
COc1cc(-c2nc(S(=O)(=O)c3ccc(Cl)cc3)c(N3CCOCC3)o2)cc(OC)c1OC	-21.8%	5.3%	0.517µM*	0.0%	21.1%	i
Nc1ccc(C(=O)N/N=C\c2cc(N=Nc3cccc4ccccc34)ccc2O)cc1	11.6µM*	-31.1%	u	-10.2%	u	u
Cc1ccc2c(c1)[C@H]1[C@H](CO2)[C@H](c2ccccc2)[C@]2(C)C(=O)Nc3ccccc3C(=O)N12	6.51µM*	-25.6%	u	-18.5%	5.8µM*	i
Cc1c(Cl)cccc1NC(=O)CC(c1ccc(F)cc1)N1Cc2ccccc2C1=O (stereo not drawn)	x	17.8µM*	x	-28.2%	x	x
Cc1cc(C)c2c(ccc3ccccc32)n1	18.7%	-36.6%	u	1.0%	9.0%	i
